{"source": "the supplement of paper PMC12636033", "note": "± gives the standard deviation of the averaged measurements. The full ranking holds about 33,000 sequences; the median of “E-score (rank enrichment, -0.5 to 0.5)” is about -0.0068, and the highest 2% start at about 0.24. Many of the other results were omitted from the sample, so the highest values are more common in it than they were.", "data": [{"system": "muMax20 (Max(13-93) K31hArg/K57hArg, M65Nle)", "test": "PBM 8-mer E-score (E-score (rank enrichment, -0.5 to 0.5)); higher = stronger preferential binding", "method": "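Protein binding microarray (universal PBM chip covering all 10-mers in fixed probe flanks) with chemically synthesized human Max(13-93) bHLH-LZ analogs (not full-length Max) bearing noncanonical residues (hArg, Tha, Aib, Nle at 65) and aromatic Cys staples. Read-out per 8-mer (and its reverse complement): E-score (rank-based enrichment, -0.5 to 0.5) and Z-score of median probe intensity.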", "values": [{"sequence": "CTGTCACA", "PBM 8-mer E-score": "0.00831 ± 0.13"}, {"sequence": "ATTCGCCA", "PBM 8-mer E-score": "-0.152 ± 0.018"}, {"sequence": "ACGGCCGG", "PBM 8-mer E-score": "-0.2416 ± 0.0019"}, {"sequence": "CAGGATTA", "PBM 8-mer E-score": "0.0457 ± 0.03"}, {"sequence": "CCTGATTA", "PBM 8-mer E-score": "0.14 ± 0.042"}, {"sequence": "AGACATAT", "PBM 8-mer E-score": "0.29 ± 0.014"}, {"sequence": "TACGTGGA", "PBM 8-mer E-score": "0.0197 ± 0.044"}, {"sequence": "ACAACATA", "PBM 8-mer E-score": "0.0952 ± 0.11"}, {"sequence": "ATCTGGAG", "PBM 8-mer E-score": "-0.0378 ± 0.089"}, {"sequence": "GACACCAA", "PBM 8-mer E-score": "-0.0812 ± 0.037"}, {"sequence": "CCACGTGA", "PBM 8-mer E-score": "0.43 ± 0.082"}, {"sequence": "GGTATTTA", "PBM 8-mer E-score": "0.173 ± 0.045"}, {"sequence": "GCAATAAC", "PBM 8-mer E-score": "0.138 ± 0.014"}, {"sequence": "GTATAAGA", "PBM 8-mer E-score": "0.138 ± 0.044"}, {"sequence": "AATGTGGG", "PBM 8-mer E-score": "0.142 ± 0.14"}, {"sequence": "AAGTTCTC", "PBM 8-mer E-score": "-0.179 ± 0.0056"}, {"sequence": "CACGCGAC", "PBM 8-mer E-score": "0.245 ± 0.15"}, {"sequence": "ACTAGAGG", "PBM 8-mer E-score": "0.113 ± 0.047"}, {"sequence": "GATGTTGA", "PBM 8-mer E-score": "-0.00209 ± 0.012"}, {"sequence": "AACGTGAG", "PBM 8-mer E-score": "0.0485 ± 0.088"}, {"sequence": "AACCTAAC", "PBM 8-mer E-score": "0.00712 ± 0.17"}, {"sequence": "CATATAAA", "PBM 8-mer E-score": "0.329 ± 0.056"}, {"sequence": "GATGTGAA", "PBM 8-mer E-score": "0.105 ± 0.079"}, {"sequence": "GTGGGCAA", "PBM 8-mer E-score": "0.0632 ± 0.065"}, {"sequence": "CACTATAA", "PBM 8-mer E-score": "0.0282 ± 0.15"}, {"sequence": "GTTGGTAA", "PBM 8-mer E-score": "0.0564 ± 0.03"}, {"sequence": "ATCGTAAT", "PBM 8-mer E-score": "0.255 ± 0.0089"}, {"sequence": "AGAACGAG", "PBM 8-mer E-score": "0.133 ± 0.061"}, {"sequence": "AACGCGTA", "PBM 8-mer E-score": "0.0549 ± 0.11"}, {"sequence": "TACACCAA", "PBM 8-mer E-score": "-0.0765 ± 0.027"}, {"sequence": "CTAGAGCC", "PBM 8-mer E-score": "-0.187 ± 0.036"}, {"sequence": "ATTTGTAC", "PBM 8-mer E-score": "0.176 ± 0.038"}, {"sequence": "CGATTACC", "PBM 8-mer E-score": "-0.0103 ± 0.049"}, {"sequence": "GAAAAAAC", "PBM 8-mer E-score": "0.178 ± 0.042"}, {"sequence": "TCCACGCA", "PBM 8-mer E-score": "0.0588 ± 0.069"}, {"sequence": "ACGTATCA", "PBM 8-mer E-score": "0.243 ± 0.11"}, {"sequence": "TCCCCGCA", "PBM 8-mer E-score": "-0.0761 ± 0.035"}, {"sequence": "ACGTGGCA", "PBM 8-mer E-score": "0.256 ± 0.033"}, {"sequence": "TCGGCCAA", "PBM 8-mer E-score": "-0.181 ± 0.076"}, {"sequence": "ACAGCGGA", "PBM 8-mer E-score": "-0.0346 ± 0.033"}, {"sequence": "CATAACGA", "PBM 8-mer E-score": "0.0556 ± 0.017"}, {"sequence": "AGTGTGAG", "PBM 8-mer E-score": "0.163 ± 0.14"}, {"sequence": "CCCGTGAG", "PBM 8-mer E-score": "-0.289 ± 0.015"}, {"sequence": "CGTCGGAG", "PBM 8-mer E-score": "-0.1482 ± 0.0013"}, {"sequence": "CTGTAACA", "PBM 8-mer E-score": "0.0977 ± 0.058"}, {"sequence": "ACGTGTCT", "PBM 8-mer E-score": "0.326 ± 0.036"}, {"sequence": "AAAAGACA", "PBM 8-mer E-score": "0.237 ± 0.011"}, {"sequence": "CGATATAC", "PBM 8-mer E-score": "0.0102 ± 0.0034"}, {"sequence": "CGTACACG", "PBM 8-mer E-score": "0.212 ± 0.059"}, {"sequence": "AACCATTG", "PBM 8-mer E-score": "-0.0386 ± 0.14"}, {"sequence": "GCATAGTA", "PBM 8-mer E-score": "0.277 ± 0.041"}, {"sequence": "ACGTATTG", "PBM 8-mer E-score": "0.0861 ± 0.067"}, {"sequence": "AATCTGCC", "PBM 8-mer E-score": "-0.0641 ± 0.019"}, {"sequence": "CTTATAAA", "PBM 8-mer E-score": "0.191 ± 0.0045"}, {"sequence": "AATAACAC", "PBM 8-mer E-score": "0.122 ± 0.0046"}, {"sequence": "AACGCGTG", "PBM 8-mer E-score": "0.144 ± 0.01"}, {"sequence": "CAATACTA", "PBM 8-mer E-score": "0.16 ± 0.062"}, {"sequence": "GATACAAA", "PBM 8-mer E-score": "0.0222 ± 0.023"}, {"sequence": "CCTTTCCA", "PBM 8-mer E-score": "0.0937 ± 0.037"}, {"sequence": "CAATCTTC", "PBM 8-mer E-score": "-0.0387 ± 0.0054"}, {"sequence": "AACTTCTT", "PBM 8-mer E-score": "0.155 ± 0.031"}, {"sequence": "CACTACAA", "PBM 8-mer E-score": "0.152 ± 0.021"}, {"sequence": "CATATTTA", "PBM 8-mer E-score": "0.288 ± 0.0037"}, {"sequence": "GCACGTGA", "PBM 8-mer E-score": "0.392 ± 0.1"}, {"sequence": "AAATAATC", "PBM 8-mer E-score": "0.0578 ± 0.046"}, {"sequence": "AAATTCCA", "PBM 8-mer E-score": "0.254 ± 0.0063"}, {"sequence": "GTTCTTGA", "PBM 8-mer E-score": "0.0649 ± 0.045"}, {"sequence": "ATCAGAGG", "PBM 8-mer E-score": "-0.121 ± 0.076"}, {"sequence": "CAGGCTCA", "PBM 8-mer E-score": "-0.0417 ± 0.019"}, {"sequence": "AAAGCATG", "PBM 8-mer E-score": "0.25 ± 0.063"}, {"sequence": "ATCCACCA", "PBM 8-mer E-score": "0.068 ± 0.024"}, {"sequence": "CGTTACCA", "PBM 8-mer E-score": "0.124 ± 0.012"}, {"sequence": "GTATTACA", "PBM 8-mer E-score": "0.3133 ± 0.0018"}, {"sequence": "CTATAGTA", "PBM 8-mer E-score": "0.109 ± 0.0064"}, {"sequence": "ATGATTAC", "PBM 8-mer E-score": "0.149 ± 0.044"}, {"sequence": "TGTGCACA", "PBM 8-mer E-score": "0.221 ± 0.046"}, {"sequence": "ATAGAATA", "PBM 8-mer E-score": "0.245 ± 0.029"}, {"sequence": "GCACATGA", "PBM 8-mer E-score": "0.256 ± 0.095"}, {"sequence": "TCGATTAA", "PBM 8-mer E-score": "0.261 ± 0.051"}, {"sequence": "AACGGCCC", "PBM 8-mer E-score": "-0.263 ± 0.018"}, {"sequence": "TAGGATGA", "PBM 8-mer E-score": "-0.00288 ± 0.12"}, {"sequence": "CGTGGTAA", "PBM 8-mer E-score": "0.215 ± 0.06"}, {"sequence": "CATAATAA", "PBM 8-mer E-score": "0.216 ± 0.021"}, {"sequence": "AACGGCCG", "PBM 8-mer E-score": "-0.0126 ± 0.14"}, {"sequence": "ATCCGCGC", "PBM 8-mer E-score": "-0.227 ± 0.043"}, {"sequence": "GTAAGGCA", "PBM 8-mer E-score": "0.203 ± 0.12"}, {"sequence": "CGCTGATA", "PBM 8-mer E-score": "-0.0375 ± 0.12"}, {"sequence": "ATATTCAC", "PBM 8-mer E-score": "0.181 ± 0.12"}, {"sequence": "AAATCAAT", "PBM 8-mer E-score": "0.192 ± 0.01"}, {"sequence": "CTATTACA", "PBM 8-mer E-score": "0.171 ± 0.028"}, {"sequence": "CAAAACTA", "PBM 8-mer E-score": "0.132 ± 0.15"}, {"sequence": "AAAGTGTA", "PBM 8-mer E-score": "0.12 ± 0.1"}, {"sequence": "CAGGGCAC", "PBM 8-mer E-score": "-0.0777 ± 0.0056"}, {"sequence": "ATGCGCAA", "PBM 8-mer E-score": "0.0942 ± 0.019"}, {"sequence": "ACGTGCTA", "PBM 8-mer E-score": "0.278 ± 0.041"}, {"sequence": "CACACGTA", "PBM 8-mer E-score": "0.125 ± 0.018"}, {"sequence": "ATTAAAAG", "PBM 8-mer E-score": "0.119 ± 0.073"}, {"sequence": "TCATACGA", "PBM 8-mer E-score": "0.2 ± 0.064"}, {"sequence": "CAATGATG", "PBM 8-mer E-score": "-0.00417 ± 0.0019"}, {"sequence": "GATGTGTA", "PBM 8-mer E-score": "0.17 ± 0.024"}, {"sequence": "AAACTATG", "PBM 8-mer E-score": "-0.057 ± 0.1"}, {"sequence": "GCACAACC", "PBM 8-mer E-score": "-0.23 ± 0.0046"}, {"sequence": "GATAATCC", "PBM 8-mer E-score": "-0.0364 ± 0.011"}, {"sequence": "GGATGATA", "PBM 8-mer E-score": "0.0453 ± 0.067"}, {"sequence": "GGTTTCAA", "PBM 8-mer E-score": "0.0825 ± 0.073"}, {"sequence": "CGAGCACC", "PBM 8-mer E-score": "-0.226 ± 0.0053"}, {"sequence": "ACTTTCTA", "PBM 8-mer E-score": "0.237 ± 0.046"}, {"sequence": "GCAGCCAC", "PBM 8-mer E-score": "-0.0591 ± 0.03"}, {"sequence": "GATTAATA", "PBM 8-mer E-score": "0.314 ± 0.062"}, {"sequence": "AGCACATC", "PBM 8-mer E-score": "-0.0692 ± 0.013"}]}]}
